Experiment [1] concerns the target Voltage-gated inwardly rectifying potassium channel KCNH2 (Homo sapiens) (UniProt Q12809). As to the kind of experiment: qHTS Assay for Small Molecule Inhibitors of the Human hERG Channel Activity (AID 588834).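 Also: lower thallium flux fluorescence means stronger hERG block; nearly all actives have a fitted effect of over 50% in size.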 Also: potency is read from the fitted curve at half-maximal effect. To be noted: U2OS BacMam hERG, FluxOR thallium flux fluorescence; series mostly up to 46.1 µM. An outline of the steps:
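Measured: FluxOR fluorescence after thallium stimulation in U2OS cells transduced with hERG by baculovirus. Compounds pre-incubated around 10 min; medium Opti-MEM with 2% FCS. AC50 from Hill equation.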
In general terms: In qHTS, concentration-response curves come from the screen itself.

Experiment [2] addresses Luciferin 4-monooxygenase (Photinus pyralis) (UniProt P08659). Briefly: Biochemical firefly luciferase enzyme assay for NPC (AID 624030). Also: nearly all actives have a fitted effect of over 70% in size. Also: potency is read from the fitted curve at half-maximal effect. The note with it: purified P. pyralis luciferase, luminescence, 5 min; series mostly up to 58.6 µM. The method, boiled down:
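Counter-screen for direct inhibition of the luciferase enzyme by approved-drug library compounds, run at 10 nM enzyme in 50 mM Tris acetate (final). Luminescence was read within 5 min of enzyme-buffer addition and normalized to PTC124 versus DMSO (0%).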

The nature of experiment [3]: S16 Schwann cell viability assay (CellTiter-Glo assay) (AID 624031).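 Also: native untransfected S16 rat Schwann cells; nearly all actives have a fitted effect of over 70% in size.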 To be noted: S16 rat Schwann cells viability, 24 h; series mostly up to 57.5 µM. An outline of the steps: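 Counter-screen for cytotoxicity: parental S16 rat Schwann cells lacking the PMP22 reporters, treated 24 h with compound, viability from cellular ATP by CellTiter-Glo luminescence, normalized to DMSO (0%) and no-cell wells.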
(In general: ATP-based viability assays read luminescence as a measure of living cells.)

Experiment [4] can be described thus: S16 Schwann cell PMP22 intronic element firefly luciferase assay (AID 624032). Also: nearly all actives have a fitted effect of over 30% in size. Also: potency is read from the fitted curve at half-maximal effect. The note with it: S16 rat Schwann cells, PMP22 element FLuc, 24 h; series mostly up to 57.5 µM. The method, boiled down:
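Rat S16 Schwann cells stably carrying a PMP22 intronic element-driven Fluc reporter were seeded overnight, then exposed to compounds for 24 h at 37 °C. Luminescence was normalized to PTC124 (positive control) and DMSO (0% activity).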

The nature of experiment [5]: S16 Schwann cell PMP22 intronic element beta-lactamase assay (AID 624044; calls by dose curve; also: nearly all actives have a fitted effect of over 15% in size; also: potency is read from the fitted curve at half-maximal effect). To be noted: S16 rat Schwann cells, PMP22 element beta-lactamase FRET, 24 h; series mostly up to 38.3 µM. The method, boiled down: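 Rat S16 Schwann cells with beta-Lac driven by a PMP22 intronic element, compound-treated 24 h at 37 °C. LiveBLAzer FRET B/G read: 460 nm normalized to potassium clavulanate vs DMSO; 535 nm FRET as viability; concentration-effect curves classified.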

Results filed as inconclusive are left out. The source made the active and inactive calls. Unless noted, calls follow the shape of the dose curve; as a rule, active = well fitted curve in the direction sought with a large enough effect; inconclusive = small, poorly fitted or top-dose-only effect, or another doubt; inactive = no such curve, though single readings can be large; an effect the other way counts as inactive or inconclusive.

Chain of Luciferin 4-monooxygenase (Photinus pyralis) (P08659 whole entry, looked up): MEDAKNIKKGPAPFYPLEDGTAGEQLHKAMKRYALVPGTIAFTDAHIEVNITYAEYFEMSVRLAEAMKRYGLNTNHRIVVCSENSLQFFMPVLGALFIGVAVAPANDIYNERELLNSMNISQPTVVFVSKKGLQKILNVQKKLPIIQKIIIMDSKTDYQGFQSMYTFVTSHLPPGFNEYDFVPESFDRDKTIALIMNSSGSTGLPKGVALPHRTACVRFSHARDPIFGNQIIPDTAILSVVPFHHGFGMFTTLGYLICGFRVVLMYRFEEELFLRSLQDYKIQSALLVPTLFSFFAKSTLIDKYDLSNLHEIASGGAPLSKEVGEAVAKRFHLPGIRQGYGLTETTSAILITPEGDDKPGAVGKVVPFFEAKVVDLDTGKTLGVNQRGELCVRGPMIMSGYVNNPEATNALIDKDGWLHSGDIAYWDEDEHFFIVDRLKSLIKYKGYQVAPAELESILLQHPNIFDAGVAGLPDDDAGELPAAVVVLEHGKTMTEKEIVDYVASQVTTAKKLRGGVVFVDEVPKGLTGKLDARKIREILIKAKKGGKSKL
Chain of Voltage-gated inwardly rectifying potassium channel KCNH2 (Homo sapiens) (Q12809 whole entry, looked up): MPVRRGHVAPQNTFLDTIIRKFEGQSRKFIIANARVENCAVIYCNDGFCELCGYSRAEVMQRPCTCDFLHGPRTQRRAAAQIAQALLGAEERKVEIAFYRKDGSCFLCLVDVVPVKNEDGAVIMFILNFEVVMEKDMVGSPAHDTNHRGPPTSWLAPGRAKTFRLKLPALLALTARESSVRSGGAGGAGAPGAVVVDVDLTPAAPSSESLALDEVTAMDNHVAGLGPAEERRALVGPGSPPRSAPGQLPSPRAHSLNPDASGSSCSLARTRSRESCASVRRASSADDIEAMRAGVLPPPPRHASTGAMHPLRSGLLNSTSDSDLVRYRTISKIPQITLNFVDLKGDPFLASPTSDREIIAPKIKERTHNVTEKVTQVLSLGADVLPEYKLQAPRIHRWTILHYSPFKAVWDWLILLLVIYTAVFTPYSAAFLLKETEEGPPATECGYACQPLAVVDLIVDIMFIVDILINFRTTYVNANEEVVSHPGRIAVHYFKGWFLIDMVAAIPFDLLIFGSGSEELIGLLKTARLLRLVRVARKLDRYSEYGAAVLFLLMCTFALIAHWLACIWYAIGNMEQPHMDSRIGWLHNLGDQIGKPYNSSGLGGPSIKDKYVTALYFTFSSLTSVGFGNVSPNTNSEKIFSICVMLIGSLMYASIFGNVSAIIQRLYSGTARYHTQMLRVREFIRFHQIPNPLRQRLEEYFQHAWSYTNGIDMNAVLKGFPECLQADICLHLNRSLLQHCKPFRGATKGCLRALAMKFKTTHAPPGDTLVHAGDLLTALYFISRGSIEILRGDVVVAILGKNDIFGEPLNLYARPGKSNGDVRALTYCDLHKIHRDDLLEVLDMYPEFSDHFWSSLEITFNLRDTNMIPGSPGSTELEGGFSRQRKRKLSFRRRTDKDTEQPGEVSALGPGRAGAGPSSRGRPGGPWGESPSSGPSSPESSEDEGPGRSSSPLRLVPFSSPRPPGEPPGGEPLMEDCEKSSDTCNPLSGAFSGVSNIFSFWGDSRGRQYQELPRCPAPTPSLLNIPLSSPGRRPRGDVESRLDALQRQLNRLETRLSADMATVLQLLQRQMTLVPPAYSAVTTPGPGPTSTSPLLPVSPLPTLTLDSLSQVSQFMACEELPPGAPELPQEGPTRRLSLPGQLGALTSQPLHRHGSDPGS

In the case of `OC(C#CCN1CCCC1)(c1ccccc1)c1ccccc1`, the Potency in experiment [1] is 22.4 µM (active). The Potency result in experiment [2], in experiment [3], in experiment [4] and in experiment [5] was “inactive” in each case.

For the compound `Cc1nc(-c2ccc(Cl)cc2)oc1COC(C)(C)C(=O)O`, the Potency entry in experiment [1], in experiment [2], in experiment [3] and in experiment [4] was “inactive” in each case.

On to `NC(=O)C1(N2CCCCC2)CCN(CCCC(=O)c2ccc(F)cc2)CC1`, for which the Potency in experiment [1] was 3.55 µM (active). In addition, the Potency entry in experiment [2], in experiment [3], in experiment [4] and in experiment [5] was “inactive” each time.

With `COc1cc(C(=O)NCc2ccc(OCCN(C)C)cc2)cc(OC)c1OC`, the Potency entry in experiment [1], in experiment [2], in experiment [3], in experiment [4] and in experiment [5] was “inactive” in each case.

Regarding `C#C[C@]1(O)CC[C@H]2[C@@H]3CCc4cc(OC)ccc4[C@H]3CC[C@@]21C`, the Potency result in experiment [1], in experiment [2], in experiment [3], in experiment [4] and in experiment [5] was “inactive” in each case.

On to `COc1ccc2c(c1)c1c3n2CCN(C)C3=NCC1`, for which the Potency in experiment [1] is 3.98 µM (active). Further, the Potency entry in experiment [2], in experiment [3] and in experiment [4] was “inactive” throughout.

Consider `O=C(O)C(Cc1cc(I)c(O)c(I)c1)c1ccccc1` (centres undefined), for which the Potency entry in experiment [1], in experiment [2], in experiment [3], in experiment [4] and in experiment [5] was “inactive” each time.

For `CCCCN=C(N)N=C(N)N`, the Potency result in experiment [1], in experiment [2], in experiment [3], in experiment [4] and in experiment [5] was “inactive” throughout.

On to `O=C(O)CCc1nc2ccccc2[nH]1`, for which the Potency entry in experiment [1], in experiment [2], in experiment [3] and in experiment [4] was “inactive” throughout.

Consider `CCCCc1cc2ccccc2c(OCCN(C)C)n1`, for which the Potency in experiment [1] is 7.94 µM (active). The Potency result in experiment [2], in experiment [3], in experiment [4] and in experiment [5] was “inactive” each time.

Consider `CC(=O)OC[C@H]1O[C@@H](n2ncc(=O)[nH]c2=O)[C@H](OC(C)=O)[C@@H]1OC(C)=O`, for which the Potency entry in experiment [1], in experiment [2], in experiment [3] and in experiment [4] was “inactive” throughout. The Potency in experiment [5] was 9.99 µM (active).

As to `Cc1ccccc1OCC(O)CO` (centres undefined), the Potency entry in experiment [1], in experiment [2], in experiment [3], in experiment [4] and in experiment [5] was “inactive” each time.

In the case of `C/C=C/C=N/NC(=O)c1ccncc1`, the Potency entry in experiment [1], in experiment [2], in experiment [3], in experiment [4] and in experiment [5] was “inactive” in each case.

With `Nc1ccc(S(=O)(=O)NCc2ccccc2)cc1`, the Potency result in experiment [1], in experiment [2], in experiment [3], in experiment [4] and in experiment [5] was “inactive” throughout.

With `COc1ccc(C(=O)c2ccccc2O)c(O)c1`, the Potency result in experiment [1], in experiment [2], in experiment [3], in experiment [4] and in experiment [5] was “inactive” each time.

In the case of `CC(=O)Nc1ccc(CC(=O)O)cc1`, the Potency result in experiment [1], in experiment [2], in experiment [3] and in experiment [4] was “inactive” each time.

In the case of `COc1ccc(-c2cc(C(F)F)nn2-c2ccc(S(N)(=O)=O)cc2)cc1F`, the Potency result in experiment [1], in experiment [2], in experiment [3], in experiment [4] and in experiment [5] was “inactive” throughout.

Take `Nc1nc(N)c(-c2ccccc2)s1`: the Potency entry in experiment [1], in experiment [2], in experiment [3], in experiment [4] and in experiment [5] was “inactive” in each case.

Take `CC(=O)NO`: the Potency result in experiment [1], in experiment [2], in experiment [3], in experiment [4] and in experiment [5] was “inactive” throughout.

`CC(=O)OCC(=O)[C@H]1CC[C@H]2[C@@H]3CCC4=CC(=O)CC[C@]4(C)[C@H]3CC[C@]12C`: the Potency entry in experiment [1], in experiment [2], in experiment [3] and in experiment [4] was “inactive” in each case.

As for `CCNC(=O)NCc1cccc(Cl)c1`, the Potency entry in experiment [1], in experiment [2], in experiment [3], in experiment [4] and in experiment [5] was “inactive” throughout.

Regarding `COc1ccc(/C=N/NC(=O)c2ccncc2)cc1OC`, the Potency entry in experiment [1], in experiment [2], in experiment [3], in experiment [4] and in experiment [5] was “inactive” in each case.

With `C#C[C@]1(O)CC[C@H]2[C@@H]3CCC4=CC(=O)CC[C@@H]4[C@H]3CC[C@@]21CC`, the Potency result in experiment [1], in experiment [2], in experiment [3] and in experiment [5] was “inactive” in each case. The Potency in experiment [4] is 20.3 µM (active).

`CC(=O)Nc1ncc([N+](=O)[O-])s1`: the Potency entry in experiment [1], in experiment [2], in experiment [3], in experiment [4] and in experiment [5] was “inactive” each time.

Consider `O=S(c1cc(Cl)cc(Cl)c1O)c1cc(Cl)cc(Cl)c1O`, for which the Potency result in experiment [1], in experiment [3] and in experiment [4] was “inactive” in each case. For the same compound, the Potency in experiment [2] was 32.2 µM (active).

Regarding `O=C(c1ccc(F)cc1)C1CCN(CCn2c(=S)[nH]c3ccccc3c2=O)CC1`, the Potency in experiment [1] is 0.251 µM (active). In addition, the Potency entry in experiment [2], in experiment [3], in experiment [4] and in experiment [5] was “inactive” each time.

For `CCOc1ccccc1OCCN[C@H](C)Cc1ccc(OC)c(S(N)(=O)=O)c1`, in experiment [1], the Potency is 14.1 µM (active). The Potency entry in experiment [2], in experiment [3], in experiment [4] and in experiment [5] was “inactive” each time.

With `CCC(CC)(CC(=O)Nc1cccc(/C=C/c2nc(C3CCC3)cs2)c1)C(=O)O`, the Potency result in experiment [1], in experiment [3], in experiment [4] and in experiment [5] was “inactive” each time. Further, the Potency in experiment [2] is 5.73 µM (active).

Regarding `Nc1ccc(S(=O)(=O)Nc2cnc3ccccc3n2)cc1`, the Potency entry in experiment [1], in experiment [2], in experiment [3], in experiment [4] and in experiment [5] was “inactive” in each case.

Take `Nc1nc(-c2ccccc2)c(Br)c(=O)[nH]1`: the Potency entry in experiment [1], in experiment [2], in experiment [3], in experiment [4] and in experiment [5] was “inactive” throughout.

In the case of `NC(=O)n1c(O)c(C(=O)c2cccs2)c2cc(Cl)ccc21`, the Potency entry in experiment [1] and in experiment [5] was “inactive” in each case.

For the compound `CCN(CC)CCNc1ccc(CO)c2sc3ccccc3c(=O)c12`, the Potency entry in experiment [2] and in experiment [3] was “inactive” each time. Besides, the Potency in experiment [4] is 1.61 µM (active); in experiment [5], 11.2 µM (active).

As to `FC(F)(F)C(F)(F)C(F)(F)C(F)(F)C(F)(F)C(F)(F)C(F)(F)C(F)(F)Br`, the Potency entry in experiment [2], in experiment [3], in experiment [4] and in experiment [5] was “inactive” in each case.

The values are drawn from PubChem BioAssay (NCATS).
